Source: PubChem (National Center for Advancing Translational Sciences (NCATS))
KB-V1 cytotox – qHTS assay for MDR1-selective chemotherapeutics: Primary screen using the drug-selected MDR subline cells KB-V1 | AID 1347076, 2019 | Potency, µM (top dose mostly 46.1 µM), hits mostly cytotoxic | KB-V1 MDR cells viability, CellTiter-Glo, 72 h | 400,000 compounds, 3.4% hits; note: potency is the fitted concentration of half-maximal effect; % is set by controls: 0 for no effect and ±100 for the full control effect; nearly all actives have a fitted effect of over 60% in size
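Readout: CellTiter-Glo luminescence, 10 min after addition. Cells: KB-V1 MDR subline, 72 h at 37 degrees C with compound. Analysis: corrected, normalized data fitted to concentration-effect curves.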
DRD3 antagonist – qHTS of D3 Dopamine Receptor Antagonist: qHTS. D(3) dopamine receptor (Homo sapiens), P35462. D3R cells, DiscoveRx beta-arrestin luminescence, antagonist mode; stronger effect = lower value. max response, negative = inhibition, %. 360,000 compounds, 2.5% hits; in the data active = max response below about -50%; inconclusive = no clear call, values can overlap the other calls; note: % is set by controls: 0 for no effect and ±100 for the full control effect
Target sequence (P35462 whole entry, looked up): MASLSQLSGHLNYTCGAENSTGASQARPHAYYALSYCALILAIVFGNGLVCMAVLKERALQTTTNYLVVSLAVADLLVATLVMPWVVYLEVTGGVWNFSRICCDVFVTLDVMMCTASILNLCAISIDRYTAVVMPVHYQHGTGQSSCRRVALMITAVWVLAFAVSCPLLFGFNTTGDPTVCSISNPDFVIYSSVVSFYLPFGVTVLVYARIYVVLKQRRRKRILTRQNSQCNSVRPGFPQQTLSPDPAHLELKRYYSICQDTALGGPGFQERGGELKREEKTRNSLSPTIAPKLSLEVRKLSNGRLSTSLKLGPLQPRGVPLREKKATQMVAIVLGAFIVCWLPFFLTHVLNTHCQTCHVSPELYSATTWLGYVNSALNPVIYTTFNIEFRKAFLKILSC
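Cells plated overnight at 1500 cells/well, then exposed to library compounds with dopamine controls for 90 minutes at 37 degrees C. DiscoveRx reagent added for 30–60 minutes at room temperature; luminescence read, quantitative HTS format.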
DRD3 agonist – qHTS of D3 Dopamine Receptor Agonist: qHTS; max activation, %; D3R DiscoveRx beta-arrestin cells, luminescence, 90 min; 410,000 compounds, 0.58% hits; D(3) dopamine receptor (Homo sapiens), P35462; AID 652048, 2013; in the data active = max activation above about 30%; note: 0% is about no effect
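Agonist mode: compounds and dopamine controls were applied to plated cells for 90 min at 37 degrees C after an overnight attachment at 1500 cells/well. Luminescent read-out followed 30 - 60 minutes at room temperature with DiscoveRx detection reagent.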
MCF10A rerep – A quantitative high throughput screen for small molecules that induce DNA re-replication in MCF 10a normal breast cells. MCF 10A DNA re-replication, Hoechst nuclear intensity, 48 h. Potency, µM (series often up to 46.1 µM), for inactives: at the highest dose activity, positive = re-replication, actives largely listed as activators. 350,000 compounds, 2.9% hits. AID 624296, 2012; note: potency is the fitted concentration of half-maximal effect; % of control where 0% means no effect; nearly all actives have a fitted effect of over 50% in size
KB-3-1 tox – qHTS assay for MDR1-selective chemotherapeutics: Primary screen using the parental adenocarcinoma cell KB-3-1; KB-3-1 viability, CellTiter-Glo ATP luminescence, 72 h; Potency, µM (top dose mostly 46.1 µM), hits mostly cytotoxic; 400,000 compounds, 1.4% hits; note: potency is the fitted concentration of half-maximal effect; % is set by controls: 0 for no effect and ±100 for the full control effect; nearly all actives have a fitted effect of over 60% in size
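Using CellTiter-Glo luminescence, growth of non-resistant KB-3-1 adenocarcinoma cells is assessed 72 h after pin-tool compound addition at 37 °C. Normalized responses across the concentration series yield fitted curves.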
SW480 rerep – A quantitative high throughput screen for small molecules that induce DNA re-replication in SW480 colon adenocarcinoma cells | SW480 DNA re-replication, Hoechst DNA content imaging, 48 h | Potency, µM (titrated, usually from 46.1 µM), for inactives: at the highest dose re-replication activation, usual class: activators | 340,000 compounds, 1.8% hits | AID 624297, 2012; note: potency is the fitted concentration of half-maximal effect; % of control where 0% means no effect; nearly all actives have a fitted effect of over 55% in size
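SW480 cells exposed to compounds for 48 hr at 37 C, 5% CO2, then Hoechst-stained 40 min. Nuclear DNA content imaged by fluorescence scanning (405 nm excitation, 500-530 nm emission); re-replication scored as increased high-intensity nuclei.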
Starred values were filed as active, the others as inactive; i = inactive; ? = inconclusive; / = no result shown; ! = not confirmed by another sample. Sampled rows, rich in hits. Any-hit rate of the full collection: about 8.9%. Unless noted, calls come from the whole dose curve; as a rule, active = well fitted curve in the direction sought with a large enough effect; inconclusive = small, poorly fitted or top-dose-only effect, or another doubt; inactive = no such curve, though single readings can be large; an effect the other way counts as inactive or inconclusive.

SMILES | KB-V1 cytotox | DRD3 antagonist | DRD3 agonist | MCF10A rerep | KB-3-1 tox | SW480 rerep
Cc1ccc2oc(C(=O)Nc3ccc(S(=O)(=O)Nc4ncccn4)cc3)cc(=O)c2c1 | i | / | 4.0 | / | i | /
O=C(N/N=C/c1ccc(Cl)cc1)c1sccc1OCc1ccc(F)cc1 | 1.3µM* | -22.4 | -16.6 | 1.64µM* | 1.46µM* | 9.2µM*
Cc1c(C(=O)N(CCO)Cc2ccccc2)oc2c(F)cccc12 | i | 3.3 | -3.1 | 0.731µM* | i | -65.9%
COc1ccc(-n2c(=O)c3sc4ccccc4c3n(CC(=O)Nc3ccccc3F)c2=O)cc1 | i | / | 6.0 | / | i | /
O=C(CSc1ccc2nnc(-c3ccncc3)n2n1)Nc1ccc2c(c1)OCO2 | i | 19.6 | -1.9 | -3.2% | i | -9.8%
COc1cccc(-n2sc3c(c2=S)-c2cc(OC)ccc2NC3(C)C)c1 | ? | -68.6* | -6.4 | ? | ? | ?
COc1[nH]c2ccc(F)cc2c1C(=O)OCC1CCN(CCNS(C)(=O)=O)CC1 | i | -55.2* | -74.1 | 17.9% | i | -47.7%
CC(=NNC(=S)N1CCN(C2CCCCCC2)CC1)c1ccccn1 | ? | ? | -15.6 | 16.4µM* | ? | ?
Cc1ccc2nc(CSc3nnc(-c4ccco4)o3)cc(=O)n2c1 | i | 23.0 | -3.2 | -3.9% | i | -8.1%
COc1ccccc1Nc1c2ccccc2nc2ccccc12 | 14.6µM* | 4.4 | 4.3 | ? | ? | ?
CCc1ccc(C(=O)NC(=S)Nc2ccc(N3CCOCC3)cc2)cc1 | 18.4µM* | 12.3 | 0.4 | 9.7% | i | 4.2%
CN(C)CCNc1nc2sc3c(c2c(=O)n1Cc1ccccc1)CCCCC3 | i | -15.7 | -4.2 | 18.4µM* | i | 16.4%
CN1CCN(S(=O)(=O)c2ccc(NC(=O)c3ccc(Br)s3)cc2)CC1 | i | -21.6 | -19.2 | 14.6µM* | i | ?
CC(C)c1ccc(S(=O)(=O)c2cc3cc(Br)ccc3oc2=O)cc1 | ? | 14.9 | 3.7 | 8.2µM* | ? | 0.0%
COc1ccc2c(CNCCc3cccs3)c(C(=O)O)n(Cc3ccccc3C)c2c1 | i | / | -12.1 | / | i | /
S=C(Nc1ccccc1Oc1ccccc1)Nc1cccc(Cl)c1Cl | 20.6µM* | -16.3 | 0.4 | ? | 23.1µM* | -41.1%
CC(=O)C(C(C)=O)C(NC(=O)c1cccnc1)(C(F)(F)F)C(F)(F)F | i | -2.5 | 3.7 | 20.6µM* | i | ?
Clc1cccc(-c2ccc(C=Nc3ccc(N4CCOCC4)cc3)o2)c1Cl | i | 21.8 | 11.1 | 20.6µM* | i | ?
O=C(Nc1ccc2ccccc2c1)Nc1nnc(-c2ccc(Cl)cc2Cl)s1 | i | / | / | / | i | /
CCC(=O)N1CCc2cc(S(=O)(=O)NCCC(=O)Nc3cccc(SC)c3)ccc21 | i | / | 6.6 | / | i | /
Nc1nc(Cl)nc2c1ncn2[C@@H]1O[C@H](CO)[C@H](O)C1F (some centres not stated) | / | / | / | -1.1% | / | -2.7%
Cc1cc(C)c(C#N)c(N2CCN(S(=O)(=O)Cc3ccccc3)CC2)n1 | i | -6.8 | 2.0 | 1.0% | i | -17.2%
CCc1noc(C)c1C(=O)Nc1cc(S(=O)(=O)N2CCCCC2)ccc1N(C)C | ? | -2.1 | -5.2 | -1.0% | i | -4.7%
O=C(c1cccn2c(=O)c3ccc(Cl)cc3nc12)N1CCN(Cc2ccc3c(c2)OCO3)CC1 | i | -5.2 | -13.3 | 16.4µM* | i | 16.4µM*
Cc1nc(N2CCCC2)c2c(C(=O)Nc3ccc(C)c(Cl)c3)c(C)oc2n1 | / | / | 1.1 | / | / | /
SMILES | KB-V1 cytotox | DRD3 antagonist | DRD3 agonist | MCF10A rerep | KB-3-1 tox | SW480 rerep
Cc1cccc(C)c1NC(=O)C(NC=O)c1ccc(Cl)cc1 (configuration not stated) | i | -56.1* | -5.8 | -1.0% | i | -3.4%
CN(C)S(=O)(=O)N1CCN(c2ccc([N+](=O)[O-])c(NC3CC3)c2)CC1 | i | 2.7 | -10.3 | 0.0% | i | 11.6%
O=[N+]([O-])c1cc(C(F)(F)F)ccc1N1CCN(S(=O)(=O)c2ccc3c(c2)CCCC3)CC1 | 5.17µM* | 5.6 | 1.8 | -1.5% | ? | -10.2%
CSc1ccccc1OCc1cc(C(=O)NC(C)c2cnn(C)c2)no1 (configuration not stated) | / | -15.4 | 2.2 | -1.9% | / | 5.8%
Cc1cc(NC(=O)COC(=O)c2ccc(OC(F)(F)F)cc2)no1 | i | 18.0 | 1.7 | -4.5% | i | -10.0%
COc1ccccc1-c1cc(C(F)(F)F)nc(S(=O)(=O)CCCC(=O)Nc2cccnc2Cl)n1 | i | -51.6* | -15.1 | ? | i | ?
CC(C)c1nnc(NC(=O)c2ccc3c(c2)OCO3)s1 | i | 12.8 | -4.1 | -0.1% | i | -25.9%
COc1cccc(NC(=S)N(CCN(C)C)C(C)c2ccco2)c1 (configuration not stated) | ? | -0.8 | 1.9 | -3.5% | i | /
Nc1nc(-c2cc(O)ccc2[N+](=O)[O-])cc(-c2ccccc2)c1[N+](=O)[O-] | i | 91.9 | 16.3 | 1.84µM* | i | 23.1µM*
CCOC(=O)c1ccc(NC(=O)CCc2nc(-c3ccc(C)cc3)no2)cc1 | i | 51.2 | 24.9 | 14.6µM* | i | 8.5%
COc1cc(Nc2c3ccccc3nc3ccccc23)cc(OC)c1OC | ? | -15.3 | -12.8 | ? | ? | 23.1µM*
CCCCCCCCN1C(=O)[C@H](CC(=O)NCc2cccs2)C[C@@]2(C(=O)OC)CC(C)(C)CC=C12 | ? | 41.7 | 44.3* | / | ? | /
O=C(COc1ccccc1F)OCc1cc(=O)n2nc(-c3cccs3)sc2n1 | i | / | -10.1 | / | i | /
Cc1cc(N2CCOCC2)nc(N2CCOCC2)c1C#N | 7.31µM* | 17.4 | 0.9 | / | ? | /
S=C(Nc1ccc(Cl)cc1Cl)Nc1ccccc1Oc1ccccc1 | i | -0.2 | 0.5 | ? | i | -14.1%
Cc1ccc(S(=O)(=O)c2nc(Nc3ccccc3)sc2Cl)cc1 | i | -3.9 | 1.0 | ? | ? | 6.0%
COc1ccc(-c2cc(-c3cccs3)c(C#N)c(SCC(=O)NCc3ccco3)n2)cc1 | ? | -13.8 | -1.6 | 1.46µM* | ? | 2.59µM*
Cn1nc(NC(=O)C(F)(F)F)c2ncc(-c3ccc(Cl)cc3)nc21 | i | 1.7 | 0.0 | -9.3% | ? | 1.8%
CCOCCCn1c(SC(C)C(=O)NCC2CCCO2)nc2sc(C)c(C)c2c1=O (configuration not stated) | i | 6.1 | 4.4 | -3.3% | i | -17.2%
CCCCNC(=O)c1nc(C2CCN(S(=O)(=O)c3cccc(C(F)(F)F)c3)CC2)oc1-c1cccc(C(F)(F)F)c1 | i | 24.3 | 5.2 | / | i | /
CCC(NC(=O)c1ccc([N+](=O)[O-])cc1[N+](=O)[O-])c1ccccc1 (configuration not stated) | i | ? | 1.5 | -5.7% | i | 16.1%
